# Records with an inconclusive call do not appear. Calls of active or inactive are those of the source. The calls were made as follows, unless noted: active = hit-call score of the fitted dose curve at least 0.9, where 1 is the maximum; inactive = score below 0.9.
# Columns and labels:
# [1] = ACEA_ER_80hr: ACEA Biosciences xCELLigence Real-Time Cell Analysis on Estrogen Receptor Agonism for Proliferation (AID 2282667; active = hit-call score of the fitted dose curve at least 0.9, where 1 is the maximum); conditions: T47D proliferation, impedance (xCELLigence), 80 h
# Outline: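 Real-time impedance growth kinetics of human T-47D breast cells read 80 h after dosing, gain-of-signal fitted relative to DMSO. Compounds: 1:4 serial series, top final concentration 100 uM, n = 2.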
# [2] = ATG_CRE_CIS: Attagene CIS-FACTORIAL HepG2 Assay for human cAMP Responsive Element (CRE) binding protein 3 (AID 2282926); conditions: HepG2 CRE cis-reporter, Attagene multiplexed mRNA; actives raise or lower the signal
# Outline: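 Multiplexed transcription-unit reporters transfected into HepG2; 24 h dosing; RT-PCR/capillary electrophoresis fluorescence read-out; bidirectional fit vs DMSO.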
# [3] = biological target: CCAAT/enhancer-binding protein beta (Homo sapiens) (UniProt P17676); experiment: ATG_C_EBP_CIS: Attagene CIS-FACTORIAL HepG2 Assay for human CCAAT/Enhancer Binding Protein (C/EBP) beta (AID 2282927); conditions: HepG2 Attagene cis-factorial transcription factor reporter; actives raise or lower the signal
# Chain of CCAAT/enhancer-binding protein beta (Homo sapiens) (P17676 whole entry, looked up, the tested form may be a part): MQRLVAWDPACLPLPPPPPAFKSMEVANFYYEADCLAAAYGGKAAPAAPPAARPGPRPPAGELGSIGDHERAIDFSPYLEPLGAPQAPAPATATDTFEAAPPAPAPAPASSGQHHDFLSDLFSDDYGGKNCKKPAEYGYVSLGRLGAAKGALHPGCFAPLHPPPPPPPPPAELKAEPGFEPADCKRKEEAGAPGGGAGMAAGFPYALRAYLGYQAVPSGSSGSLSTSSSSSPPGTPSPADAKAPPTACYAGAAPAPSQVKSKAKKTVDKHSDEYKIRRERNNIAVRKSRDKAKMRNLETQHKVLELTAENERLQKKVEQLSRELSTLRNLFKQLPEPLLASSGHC
# Outline: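 Endogenous C/EBPb-driven reporter transcripts measured in transfected human HepG2 cells at 24 h via RT-PCR and capillary electrophoresis of labelled fragments. Activity fitted in both directions relative to DMSO baseline.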
# [4] = ATG_CMV_CIS: Attagene CIS-FACTORIAL HepG2 Assay for human CMV (Internal Marker) (AID 2282928); conditions: HepG2 CMV promoter reporter, transcription factor profiling; actives raise or lower the signal;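 also: endpoint acts as a background internal control marker rather than a target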
# Outline: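 After transient transfection of HepG2 with reporter transcription units driven by cis-regulatory promoters, cells receive test chemical for 24 h. Labeled reporter amplicons, digested with HpaI, are sized and quantified by capillary electrophoresis against DMSO.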
# [5] = ATG_DR4_LXR_CIS: Attagene CIS-FACTORIAL HepG2 Assay for human Liver X Receptor (LXR), DR4 submotif (AID 2282929); conditions: HepG2 Attagene DR4 cis-reporter, mRNA transcription; actives raise or lower the signal
# Outline: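 Measures endogenous transcription factor activity via a DR4-driven reporter transcript in human HepG2 cells. Compounds incubated 24 h; mRNA quantified by RT-PCR and capillary electrophoresis, analysed as gain or loss of signal versus DMSO.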
# [6] = biological target: Aryl hydrocarbon receptor (Homo sapiens) (UniProt P35869); experiment: ATG_Ahr_CIS: Attagene CIS-FACTORIAL HepG2 Assay for human Aryl Hydrocarbon Receptor (Ahr) (AID 2282930); conditions: HepG2 AhR cis-factorial reporter transcription; actives raise or lower the signal
# Chain of Aryl hydrocarbon receptor (Homo sapiens) (P35869 whole entry, looked up): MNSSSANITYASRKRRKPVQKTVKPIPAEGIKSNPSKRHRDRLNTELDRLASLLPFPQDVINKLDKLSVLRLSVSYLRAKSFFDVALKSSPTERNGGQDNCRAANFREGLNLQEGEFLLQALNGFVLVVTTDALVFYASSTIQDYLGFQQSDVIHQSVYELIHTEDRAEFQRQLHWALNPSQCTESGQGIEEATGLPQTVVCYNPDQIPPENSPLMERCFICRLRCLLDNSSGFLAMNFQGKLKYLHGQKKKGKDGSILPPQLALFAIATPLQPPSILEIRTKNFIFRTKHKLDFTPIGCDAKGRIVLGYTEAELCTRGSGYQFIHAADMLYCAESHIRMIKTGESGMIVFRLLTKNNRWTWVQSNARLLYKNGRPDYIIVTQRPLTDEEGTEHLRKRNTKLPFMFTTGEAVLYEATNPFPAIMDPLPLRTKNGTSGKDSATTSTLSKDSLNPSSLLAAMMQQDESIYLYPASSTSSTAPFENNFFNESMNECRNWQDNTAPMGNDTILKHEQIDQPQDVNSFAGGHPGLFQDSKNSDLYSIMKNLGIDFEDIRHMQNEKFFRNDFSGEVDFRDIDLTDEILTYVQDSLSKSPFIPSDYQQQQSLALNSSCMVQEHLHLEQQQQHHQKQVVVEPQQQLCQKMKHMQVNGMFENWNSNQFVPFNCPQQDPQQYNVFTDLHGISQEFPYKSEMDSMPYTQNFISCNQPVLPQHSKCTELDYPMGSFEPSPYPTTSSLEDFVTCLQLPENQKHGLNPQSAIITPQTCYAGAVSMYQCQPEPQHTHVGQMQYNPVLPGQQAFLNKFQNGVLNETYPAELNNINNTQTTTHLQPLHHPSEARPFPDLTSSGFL
# Outline: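 Reporter mRNA levels, quantified by RT-PCR and fluorescent capillary electrophoresis, reflect endogenous AhR transcriptional activity in HepG2 cells carrying transfected cis-promoter reporter constructs. Readout at 24 h post-dose; gain or loss fitted against DMSO baseline.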
# [7] = ATG_AP_1_CIS: Attagene CIS-FACTORIAL HepG2 Assay for human Activator Protein 1 (AP-1) (AID 2282931); conditions: HepG2 Attagene cis-factorial AP-1 reporter mRNA; actives raise or lower the signal
# Outline: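 Bidirectional concentration-response fitting against DMSO controls. Underlying signal: reporter mRNA from cis-promoter constructs in transiently transfected HepG2, measured after 24 h by RT-PCR and capillary electrophoresis.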
# [8] = ATG_AP_2_CIS: Attagene CIS-FACTORIAL HepG2 Assay for human Activator Protein 2 (AP-2) (AID 2282932); conditions: HepG2 AP-2 cis-reporter, Attagene transcription factor profiling; actives raise or lower the signal
# Outline: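 HepG2, transient MRTU transfection, cis-regulated reporters; 24 h compound exposure; RNA isolated, RT-PCR, 6-FAM labelling, HpaI digest, CE fluorescence. DMSO = negative control/baseline, bidirectional fit.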
# [9] = ATG_BRE_CIS: Attagene CIS-FACTORIAL HepG2 Assay for human Bone Morphogenetic Protein (BMP) Response Element (BRE) (AID 2282933); conditions: HepG2 BMP response element reporter, Attagene transcription factor profiling; actives raise or lower the signal
# Outline: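 Endogenous transcription factor activity read in transiently transfected HepG2 cells after 24 h chemical exposure. Bidirectional curve fitting against DMSO; readout is reporter transcript level by RT-PCR with capillary electrophoresis of labelled products.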
# [10] = biological target: Retinoic acid receptor alpha (Homo sapiens) (UniProt P10276); experiment: ATG_DR5_RAR_CIS: Attagene CIS-FACTORIAL HepG2 Assay for human Retinoic Acid Receptor Alpha (RARE), DR5 submotif (AID 2282934); conditions: HepG2 Attagene cis-factorial RARE DR5 reporter, mRNA; actives raise or lower the signal
# Chain of Retinoic acid receptor alpha (Homo sapiens) (P10276 whole entry, looked up): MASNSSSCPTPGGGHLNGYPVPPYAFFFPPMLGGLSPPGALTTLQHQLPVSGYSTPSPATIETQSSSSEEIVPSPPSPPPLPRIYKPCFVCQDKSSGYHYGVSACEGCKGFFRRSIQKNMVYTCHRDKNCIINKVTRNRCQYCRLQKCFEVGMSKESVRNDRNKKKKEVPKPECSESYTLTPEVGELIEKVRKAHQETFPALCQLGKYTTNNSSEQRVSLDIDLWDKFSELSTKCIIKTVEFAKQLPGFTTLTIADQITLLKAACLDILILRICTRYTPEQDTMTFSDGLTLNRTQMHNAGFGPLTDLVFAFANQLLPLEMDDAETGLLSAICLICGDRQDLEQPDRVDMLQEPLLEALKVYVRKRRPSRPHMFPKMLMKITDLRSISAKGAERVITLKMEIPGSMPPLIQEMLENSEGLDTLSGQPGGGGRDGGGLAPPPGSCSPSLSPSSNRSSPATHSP
# Outline: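 Reporter transcripts from a DR5-regulated unit, measured via RT-PCR plus capillary electrophoresis, reflect endogenous RAR activity in transiently transfected human HepG2 liver cells. Exposure lasted 24 h; gain or loss of signal scored against DMSO.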
# [11] = biological target: Transcription factor E2F1 (Homo sapiens) (UniProt Q01094); experiment: ATG_E2F_CIS: Attagene CIS-FACTORIAL HepG2 Assay for human E2F Transcription Factor 1 (AID 2282935); conditions: HepG2 Attagene cis-reporter, E2F reporter RNA transcripts; actives raise or lower the signal
# Chain of Transcription factor E2F1 (Homo sapiens) (Q01094 whole entry, looked up): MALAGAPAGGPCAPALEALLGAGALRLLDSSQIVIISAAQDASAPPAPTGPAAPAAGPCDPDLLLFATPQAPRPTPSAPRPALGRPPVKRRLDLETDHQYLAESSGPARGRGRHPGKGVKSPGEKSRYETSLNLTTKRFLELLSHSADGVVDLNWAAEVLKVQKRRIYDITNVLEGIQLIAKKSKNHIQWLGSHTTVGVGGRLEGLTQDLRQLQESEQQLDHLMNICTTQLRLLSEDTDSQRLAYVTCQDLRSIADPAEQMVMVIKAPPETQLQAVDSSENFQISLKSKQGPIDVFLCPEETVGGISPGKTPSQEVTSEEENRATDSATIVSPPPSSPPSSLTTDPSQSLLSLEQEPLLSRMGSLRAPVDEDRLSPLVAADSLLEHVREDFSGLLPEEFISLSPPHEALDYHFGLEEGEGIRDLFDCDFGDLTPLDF
# Outline: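 Cis-element reporter mRNA induction in transiently transfected HepG2, 24 h exposure. Activity fitted in both directions relative to DMSO negative control.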
# [12] = ATG_M_61_CIS: Attagene CIS-FACTORIAL HepG2 Assay for M61 Transcription Factor (Internal Marker) (AID 2282937); conditions: HepG2 Attagene CIS-FACTORIAL M61 internal marker reporter; actives raise or lower the signal
# Outline: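 Fluorescence from labelled cDNA fragments, separated by capillary electrophoresis, quantifies reporter induction. HepG2 cells bearing transiently transfected cis-promoter MRTUs were incubated with test chemical for 24 h; DMSO defined baseline for gain/loss fitting.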
# [13] = ATG_EGR_CIS: Attagene CIS-FACTORIAL HepG2 Assay for human Early Growth Response 1 (EGR1) (AID 2282938); conditions: HepG2 Attagene CIS-FACTORIAL EGR reporter mRNA; actives raise or lower the signal
# Outline: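 Cell-based multiplex transcription assay: HepG2 carrying transfected cis-element reporter units, 24 h chemical treatment. Fluorescence from capillary electrophoresis of RT-PCR products gives mRNA levels; fitting is bidirectional relative to DMSO.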
# [14] = ATG_M_19_CIS: Attagene CIS-FACTORIAL HepG2 Assay for M19 Transcription Factor (Internal Marker) (AID 2282939); conditions: HepG2 Attagene CIS-FACTORIAL M19 internal marker reporter; actives raise or lower the signal
# Outline: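 Internal marker readout, fitted in both directions against DMSO, from HepG2 cells carrying transfected cis-element reporter constructs; RT-PCR and capillary electrophoresis of reporter mRNA after 24 h exposure.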
# [15] = ATG_ERE_CIS: Attagene CIS-FACTORIAL HepG2 Assay for Estrogen Response Element (ERE) (AID 2282940); conditions: HepG2 ERE cis-reporter, Attagene RNA transcript; actives raise or lower the signal
# Outline: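 After 24 h compound treatment, RNA from transfected HepG2 cells was reverse-transcribed, reporter cDNA PCR-amplified, FAM-labelled, HpaI-cut and resolved by capillary electrophoresis. ERE-driven cis reporter transcripts reflect endogenous factors; gain or loss scored against DMSO.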
# [16] = ATG_Ets_CIS: Attagene CIS-FACTORIAL HepG2 Assay for human Erythroblast Transformation Specific (ETS) (AID 2282941); conditions: HepG2 ETS cis-reporter transcription, actives raise or lower the signal
# Outline: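 Human HepG2 hepatoma cells were transiently transfected with promoter-driven reporter constructs and treated for 24 hours. Reporter transcripts were quantified by RT-PCR with fluorescent primer extension; bidirectional curve fitting used DMSO as reference.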
# [17] = ATG_FoxO_CIS: Attagene CIS-FACTORIAL HepG2 Assay for human Forkhead box O (FoxO) (AID 2282943); conditions: HepG2 Attagene cis-reporter, FoxO element, mRNA; actives raise or lower the signal
# Outline: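 Endogenous transcription factor activity read from multiplexed cis-promoter reporter transcripts in transiently transfected HepG2, 24 h after dosing. Reporter RNA measured via RT-PCR plus capillary electrophoresis of FAM-labeled products; gain or loss relative to DMSO.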
# [18] = ATG_GATA_CIS: Attagene CIS-FACTORIAL HepG2 Assay for human GATA Binding Protein (AID 2282944); conditions: HepG2 GATA cis-element reporter, Attagene multiplex mRNA; actives raise or lower the signal
# Outline: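 Reporter transcripts from a GATA cis-regulated unit, among multiplexed reporters in transfected HepG2 cells, were measured by RT-PCR with capillary electrophoresis after 24 h dosing. Induction or loss scored relative to DMSO.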
# [19] = ATG_E_Box_CIS: Attagene CIS-FACTORIAL HepG2 Assay for human Enhancer Box (E-box) (AID 2282936); conditions: HepG2 E-box cis-reporter transcription, actives raise or lower the signal
# Outline: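 Cells: HepG2 (human liver), transient MRTU transfection. Exposure 24 h. RNA → oligo(dT) RT → PCR → 6-FAM label → HpaI → CE. Activity fitted both directions relative to DMSO.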
# [20] = biological target: Hepatocyte nuclear factor 3-beta (Homo sapiens) (UniProt Q9Y261); experiment: ATG_FoxA2_CIS: Attagene CIS-FACTORIAL HepG2 Assay for human Forkhead box A2 (FOXA2) (AID 2282942); conditions: HepG2 cis-reporter transcription factor activity, 24 h; actives raise or lower the signal
# Chain of Hepatocyte nuclear factor 3-beta (Homo sapiens) (Q9Y261 whole entry, looked up): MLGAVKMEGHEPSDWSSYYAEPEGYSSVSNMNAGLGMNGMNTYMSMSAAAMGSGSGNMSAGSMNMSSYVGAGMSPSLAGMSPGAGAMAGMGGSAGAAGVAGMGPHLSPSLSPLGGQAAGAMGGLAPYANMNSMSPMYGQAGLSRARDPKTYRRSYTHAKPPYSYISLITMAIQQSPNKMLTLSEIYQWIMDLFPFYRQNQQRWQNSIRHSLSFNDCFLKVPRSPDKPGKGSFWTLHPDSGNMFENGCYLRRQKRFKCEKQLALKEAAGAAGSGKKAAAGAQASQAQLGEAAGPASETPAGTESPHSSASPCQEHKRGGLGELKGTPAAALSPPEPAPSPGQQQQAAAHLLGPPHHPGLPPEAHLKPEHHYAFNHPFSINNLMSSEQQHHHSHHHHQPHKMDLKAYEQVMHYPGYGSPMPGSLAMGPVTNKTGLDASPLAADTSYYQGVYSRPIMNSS
# Outline: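 In transiently transfected human HepG2 cells, promoter-driven reporter mRNA levels after 24 h chemical exposure are determined via RT-PCR with capillary electrophoresis. DMSO serves as baseline for bidirectional fitting.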
smiles,measurement,setting,value
O=C(O)C(F)(F)C(F)(F)C(F)(F)OC(F)(C(F)(F)F)C(F)(F)F,outcome,[1],inactive
same,outcome,[2],inactive
same,outcome,[3],inactive
same,outcome,[4],inactive
same,AC50,[5],238000 nM (active)
same,outcome,[6],inactive
same,outcome,[7],inactive
same,outcome,[8],inactive
same,outcome,[9],inactive
same,outcome,[10],inactive
same,outcome,[11],inactive
same,outcome,[12],inactive
same,outcome,[13],inactive
same,outcome,[14],inactive
same,outcome,[15],inactive
same,outcome,[16],inactive
same,outcome,[17],inactive
same,outcome,[18],inactive
CC(C)(C)c1cc(Cc2cc(C(C)(C)C)c(O)c(C(C)(C)C)c2)cc(C(C)(C)C)c1O,outcome,[1],inactive
same,outcome,[2],inactive
same,outcome,[3],inactive
same,outcome,[4],inactive
same,outcome,[5],inactive
same,outcome,[6],inactive
same,outcome,[7],inactive
same,outcome,[8],inactive
same,outcome,[9],inactive
same,outcome,[10],inactive
same,outcome,[11],inactive
same,outcome,[19],inactive
same,outcome,[12],inactive
same,outcome,[13],inactive
same,outcome,[14],inactive
same,outcome,[15],inactive
same,outcome,[16],inactive
same,outcome,[20],inactive
same,outcome,[17],inactive
same,outcome,[18],inactive
C[C@]12CC[C@H]3C(=CCc4cc(O)ccc43)[C@@H]1CCC2=O,AC50,[1],1.43 nM (active)
same,outcome,[2],inactive
same,outcome,[3],inactive
same,outcome,[4],inactive
same,outcome,[5],inactive
same,outcome,[6],inactive
same,outcome,[7],inactive
same,outcome,[8],inactive
same,outcome,[9],inactive
same,outcome,[10],inactive
same,outcome,[11],inactive
same,outcome,[12],inactive
same,outcome,[13],inactive
same,outcome,[14],inactive
same,AC50,[15],62.6 nM (active)
same,outcome,[16],inactive
same,outcome,[20],inactive
same,outcome,[17],inactive
same,outcome,[18],inactive
O=C(O)CCC(F)(F)C(F)(F)C(F)(F)F,outcome,[1],inactive
same,outcome,[2],inactive
same,outcome,[3],inactive
same,outcome,[4],inactive
same,outcome,[5],inactive
same,outcome,[6],inactive
same,outcome,[7],inactive
same,outcome,[8],inactive
same,outcome,[9],inactive
same,outcome,[10],inactive
same,outcome,[11],inactive
same,outcome,[12],inactive
same,outcome,[13],inactive
same,outcome,[14],inactive
same,outcome,[15],inactive
same,outcome,[16],inactive
same,outcome,[20],inactive
same,outcome,[18],inactive
